Pf growth 48h = Primary qHTS for delayed death inhibitors of the malarial parasite plastid, 48 hour incubation | 5.9% of 310,000 active | P. falciparum luciferase growth in erythrocytes, 48 h | Potency, µM (doses to about 28.7 µM), inactives show top-dose activity change, negative = inhibition, actives largely listed as inhibitors | AID 504832, 2011; also: potency is read from the fitted curve at half-maximal effect
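Parasite viability was followed by luminescence of a genomically integrated firefly luciferase. Cultures held 0.1% parasitemia at 2% hematocrit (final), incubated under 5% CO2 at 37 C.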
HCMV antiviral = qHTS Assay for inhibitors of the human cytomegalovirus (HCMV) | 4.5% of 410,000 active | activity change, negative = inhibition, % at 57.5 µM | HFF cells, HCMV-luciferase reporter, 72 h; stronger effect = lower value; in the data active = activity change below about -60%; inconclusive = no clear call, values can overlap the other calls; inactive = above about -39%
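Human foreskin fibroblasts infected with luciferase-reporter HCMV at MOI 1 PFU/cell, compounds at two doses. Luciferase measured 72 h post infection; normalized to buffer-only basal and Salinomycin (10uM) controls.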
FBPA Giardia inh = qHTS Assay for Inhibitors of Fructose-1,6-bisphosphate Aldolase from Giardia Lamblia; A8B2U2; purified Giardia FBPA; Potency, µM (highest dose often 59.6 µM), for the others: at the top dose activity, negative = inhibition, hits mostly inhibitors; 0.71% of 290,000 active; also: potency is read from the fitted curve at half-maximal effect; nearly all actives have a fitted effect of over 55% in size
Target sequence (A8B2U2 whole entry, looked up): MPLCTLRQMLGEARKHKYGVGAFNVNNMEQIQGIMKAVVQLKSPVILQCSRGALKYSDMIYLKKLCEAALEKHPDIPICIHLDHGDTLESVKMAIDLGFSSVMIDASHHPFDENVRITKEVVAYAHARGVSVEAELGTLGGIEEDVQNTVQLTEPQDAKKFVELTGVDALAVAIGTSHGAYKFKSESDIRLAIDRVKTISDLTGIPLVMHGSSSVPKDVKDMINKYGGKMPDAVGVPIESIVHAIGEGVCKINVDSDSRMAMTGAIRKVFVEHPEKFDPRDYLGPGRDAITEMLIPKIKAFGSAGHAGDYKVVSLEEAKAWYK
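40 nM FBPA preincubated 10 min at RT with compound (up to 57.5 uM final), then substrate plus GAPDH/TPI/NAD/arsenate coupling and diaphorase/resazurin added. Fluorescence read after 20 min at RT, 525/598 nm.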
Pf growth 96h = Primary qHTS for delayed death inhibitors of the malarial parasite plastid, 96 hour incubation. 6.9% of 320,000 active. Potency, µM (doses to about 28.7 µM), without a hit: at the highest dose activity change, negative = inhibition, usual class: inhibitors. P. falciparum luciferase reporter growth, 96 h. AID 504834, 2011; also: potency is read from the fitted curve at half-maximal effect
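Two-generation exposure (96 h) targets delayed-death phenotype. Reporter parasites carrying integrated firefly luciferase, in red cells at 2% hematocrit and 0.05% parasitemia final, kept at 37 C, 5% CO2; luminescence loss indicates inhibition.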
Sm TGR block = qHTS Assay for the Inhibitors of Schistosoma Mansoni Peroxiredoxins; 3% of 360,000 active; purified TGR, DTNB reduction, TNB absorbance 405 nm; Potency, µM (series often up to 114 µM), for the others: at the highest dose activity change, negative = inhibition, most hits filed as inhibitors; also: potency is read from the fitted curve at half-maximal effect; nearly all actives have a fitted effect of over 60% in size
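First, TGR (20 nM dispensed) and NADPH were mixed with compound. Second, a 15 min room-temperature incubation followed. Third, further NADPH and then DTNB were added to start the reaction. Finally, TNB absorbance was monitored kinetically.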
Starred values were filed as active, the others as inactive; ? = inconclusive; nt = not tested or not shown; [ ] = dose if it differs, or a comment. This is a sample that favours compounds with a hit; in the whole collection about 14% have one here. Unless noted, calls follow the shape of the dose curve; as a rule, active = well fitted curve in the direction sought with a large enough effect; inconclusive = small, poorly fitted or top-dose-only effect, or another doubt; inactive = no such curve, though single readings can be large; an effect the other way counts as inactive or inconclusive. % is scaled to controls: 0 for no effect and ±100 for the full control effect.

SMILES	Pf growth 48h	HCMV antiviral	FBPA Giardia inh	Pf growth 96h	Sm TGR block
Cc1ccc(/C=C(\C#N)C(=O)NCc2ccco2)o1	105.0%	4.8	-4.4%	0.2%	-1.6%
CCC(CC)NC(=O)/C=C/c1ccccc1Cl	44.3%	3.8	-0.6%	-16.3%	0.5%
COC(=O)c1c(-c2c(Cl)cccc2Cl)noc1NC(=O)NN1CCCCC1	0.329µM*	-29.5	-9.1%	0.262µM*	-4.1%
CCCCN(C(=O)c1ccc(N(C)S(=O)(=O)c2ccc(C)cc2)cc1)c1c(N)n(CC(C)C)c(=O)[nH]c1=O	nt	-23.2	nt	nt	nt
CN(Cc1ccccc1)C(=O)c1cccc(NC(=O)Cc2ccc(NC(=O)C3CCCN(C(=O)CCc4ccccc4)C3)cc2)c1 (stereo unspecified)	nt	-2.1	nt	nt	nt
COc1ccc(C(CNC(=O)CCNS(=O)(=O)c2ccc(Br)cc2)N2CCCC2)cc1 (stereo unspecified)	4.15µM*	-22.8	nt	2.08µM*	-8.3%
O=C(Cc1ccc([N+](=O)[O-])cc1)c1ccccc1	nt	3.5	nt	nt	nt
COc1cccc(-c2nnc3sc(CN4CCCCC4)cn23)c1	nt	22.8	nt	nt	5.3%
CC(=O)c1cccc(NC(=O)CCS(=O)(=O)c2ccc3c(c2)n(C)c(=O)c(=O)n3C)c1	nt	27.7	nt	nt	?
Cc1c(C(=O)NCCN(C)C)oc2c1-c1nn(Cc3cccc(Cl)c3)cc1CC2	nt	-68.4*	nt	nt	1.6%
CCCCC(=O)OC1=C(C(=O)c2ccccc2)N(C)S(=O)(=O)c2ccccc21	nt	11.2	nt	nt	-28.1%
CCCn1c(NC(=O)c2cccc(C)c2C)nc2ccccc21	nt	nt	?	8.28µM*	0.5%
CSc1nc(SCC(=O)NCc2ccco2)c2c3c(sc2n1)CN(C)CC3	nt	5.3	nt	nt	nt
O=C(/C=C/c1ccccc1)c1ccc(O[C@H]2OC(CO)C(O)C(O)C2O)cc1O (stereo partly specified)	nt	nt	-0.7%	nt	nt
Clc1ccc(CN=C(Nc2ccccc2)NC2CCCCC2)cc1	9.28µM*	-77.3*	1.5%	9.28µM*	0.3%
O=C(Nc1ccc(C2CC2(Cl)Cl)cc1)c1ccccc1Br (stereo unspecified)	64.7%	29.2	-15.6%	0.928µM*	-6.8%
COCC(=O)N1CCC2(CCCN(C(c3ccccc3)c3ccccc3)C2)CC1	nt	nt	-0.1%	nt	nt
CCOC(=O)c1c(C)[nH]c(C)c1C(=O)COC(=O)/C=C/c1ccc(OC)cc1	?	3.2	nt	?	-3.9%
Cc1ccc(CN2CC(=O)N3[C@H]4c5ccccc5OC[C@@H]4[C@H](c4ccccc4)[C@]3(C)C2=O)cc1	9.28µM*	-11.0	nt	?	0.1%
Cc1ccc(N2CC(O)(c3cccs3)[N+]3=C2CCCC3)cc1 (stereo unspecified)	?	-25.0	2.9%	5.22µM*	7.5%
CCN1C(=O)[C@H]2[C@@H](c3ccc(-c4ccc(C(C)=O)cc4)c(OC)c3)N[C@@](Cc3ccccc3)(C(=O)OC)[C@H]2C1=O	8.28µM*	24.9	nt	9.28µM*	-23.4%
Cc1cc2c3c(c1C)C1(C(=O)N3C(C)(C)CC2C)C(C#N)=C(N)Oc2cc(O)ccc21 (stereo unspecified)	nt	86.8	-0.2%	10.4µM*	-24.7%
Cc1cccc(OC(=O)c2ccc3c(=O)n4c(nc3c2)CCC4)c1	nt	63.2	nt	nt	nt
C=C1C(=O)OC2C1CCC(C)C1C=CC(=O)C12C (stereo unspecified)	nt	-96.8*	nt	nt	nt
Cc1ccnc(NC(=O)Nc2cccc(F)c2)c1	222.5%	11.7	3.9%	7.38µM*	30.5%
SMILES	Pf growth 48h	HCMV antiviral	FBPA Giardia inh	Pf growth 96h	Sm TGR block
CC(C)(C)c1ccc(C(=O)Nc2onc3c2CCCC3)cc1	nt	-74.7*	nt	nt	11.0%
O=C(c1ccco1)N1CCC(c2nc3c(nnn3Cc3ccccc3Cl)c(=O)[nH]2)CC1	?	-12.4	2.0%	-11.2%	0.4%
CC1C/C(=N/Nc2ccc([N+](=O)[O-])cc2[N+](=O)[O-])CC(C)(C)C1 (stereo unspecified)	10.4µM*	-7.8	6.2%	?	4.2%
O=C(c1ccc(F)cc1)C1CCN(CCn2c(=O)[nH]c3ccccc3c2=O)CC1	6.57µM*	-39.3	-14.8%	10.7µM*	-7.7%
C#CCOCCOCCOCCNc1nc(N2CCN(C(=O)[C@H](Cc3ccc(O)cc3)n3cc([C@@H](N)C(C)CC)nn3)CC2)nc(N2CCN(C(=O)[C@H](Cc3cc4ccccc4[nH]3)n3cc([C@@H](N)CC(C)C)nn3)CC2)n1 (stereo partly specified)	2.94µM*	19.4	-9.3%	?	?
CC1=CC2OC3CC4OC(=O)C=CC=CC(=O)OCCC(C)C(O)C(=O)OCC2(CC1)C4(C)C31CO1 (stereo unspecified)	nt	-97.8*	nt	nt	nt
COc1ccc(OC)c([N+](=O)[O-])c1C(N)=O	4.4%	14.5	?	0.3%	79.4µM*
COc1cc(CCC(=O)OCC(=O)Nc2ccc(C)cc2Cl)cc(OC)c1OC	-2.8%	38.0	10.0%	2.7%	-10.0%
Cc1ccc2occ(CC(=O)Nc3ccc(Cl)c(C(F)(F)F)c3)c2c1	nt	-77.7*	nt	nt	30.2%
O=C(CCC(=O)c1ccc(F)cc1)OCc1nnc(-c2ccc([N+](=O)[O-])cc2)o1	-16.1%	0.0	nt	-29.3%	20µM*
Cc1ccccc1CN1c2ccccc2-c2nc(SCC(=O)c3ccccc3)ncc2S1(=O)=O	nt	2.3	nt	nt	5.4%
Cc1ccc(C)c(OCCC(=O)OCC(=O)Nc2ccc(Cl)cn2)c1	?	-8.3	nt	28.9%	-6.9%
FC(F)(F)c1ccccc1Cc1c(-c2ccco2)nc2ccc(Br)cn12	nt	68.2	nt	nt	nt
O=C1C=C(Nc2ccccc2O)c2ccccc2C1=O	10.4µM*	-93.4*	17.7µM*	9.28µM*	-35.2%
O=C(CSc1ccc([N+](=O)[O-])cn1)Nc1cc(C(F)(F)F)ccc1N1CCOCC1	5.22µM*	-29.5	nt	-25.0%	2.6%
CC(Oc1cccc(Cl)c1)C(=O)Nc1nc(-c2ccccn2)cs1 (stereo unspecified)	2.62µM*	-71.9*	nt	2.62µM*	-16.2%
COc1cccc(C(=O)Nc2cccnc2)c1	87.2%	11.7	-2.0%	nt	-9.9%
COc1cccc(Nc2nc(NCCO)c3ccccc3n2)c1	nt	-4.3	-18.0%	-11.4%	1.5%
CCOc1ccc(C(C)NC(=S)NC2CCCCC2)cc1 (stereo unspecified)	?	?	2.1%	?	0.9%
O=c1cc2c(nn1Cc1ccccc1)-c1ccccc1CC2	?	-100.3*	-0.4%	?	17.9%
CCOC(=O)N1CCC(N2Cc3cccc(C(=O)NCc4ccc5c(c4)OCO5)c3C2=O)CC1	7.38µM*	7.8	-5.9%	?	8.4%
CN(C)CCNc1ncnc2c1sc1nc(N3CCOCC3)c3c(c12)CC(C)(C)SC3	?	?	0.6%	?	-13.7%
O=C(Nc1nc(-c2ccccn2)cs1)c1ccc(Cl)s1	nt	-96.4*	?	0.37µM*	-15.1%
